Assay results: PubChem BioAssay AID602143 (Vanderbilt Specialized Chemistry Center, 2011)
Values joined by “and” are separate entries in the source; they are usually repeats but may differ in a detail not shown here. Equal values may be shown once. Active and inactive are the calls of the source. Cut-off read from the data, not from the text of the source: active = remaining activity below about 50%; inactive = the rest.

target: Phospholipase D2 (Homo sapiens) (UniProt O14939); assay: PLD2 inhibitors in cells, cell-based, HEK293, single concentration (AID 602143); conditions: HEK293 cellular PLD2 activity, percent of control; hits give low values;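 note: tested at 200 nM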
Sequence (O14939 whole entry, looked up): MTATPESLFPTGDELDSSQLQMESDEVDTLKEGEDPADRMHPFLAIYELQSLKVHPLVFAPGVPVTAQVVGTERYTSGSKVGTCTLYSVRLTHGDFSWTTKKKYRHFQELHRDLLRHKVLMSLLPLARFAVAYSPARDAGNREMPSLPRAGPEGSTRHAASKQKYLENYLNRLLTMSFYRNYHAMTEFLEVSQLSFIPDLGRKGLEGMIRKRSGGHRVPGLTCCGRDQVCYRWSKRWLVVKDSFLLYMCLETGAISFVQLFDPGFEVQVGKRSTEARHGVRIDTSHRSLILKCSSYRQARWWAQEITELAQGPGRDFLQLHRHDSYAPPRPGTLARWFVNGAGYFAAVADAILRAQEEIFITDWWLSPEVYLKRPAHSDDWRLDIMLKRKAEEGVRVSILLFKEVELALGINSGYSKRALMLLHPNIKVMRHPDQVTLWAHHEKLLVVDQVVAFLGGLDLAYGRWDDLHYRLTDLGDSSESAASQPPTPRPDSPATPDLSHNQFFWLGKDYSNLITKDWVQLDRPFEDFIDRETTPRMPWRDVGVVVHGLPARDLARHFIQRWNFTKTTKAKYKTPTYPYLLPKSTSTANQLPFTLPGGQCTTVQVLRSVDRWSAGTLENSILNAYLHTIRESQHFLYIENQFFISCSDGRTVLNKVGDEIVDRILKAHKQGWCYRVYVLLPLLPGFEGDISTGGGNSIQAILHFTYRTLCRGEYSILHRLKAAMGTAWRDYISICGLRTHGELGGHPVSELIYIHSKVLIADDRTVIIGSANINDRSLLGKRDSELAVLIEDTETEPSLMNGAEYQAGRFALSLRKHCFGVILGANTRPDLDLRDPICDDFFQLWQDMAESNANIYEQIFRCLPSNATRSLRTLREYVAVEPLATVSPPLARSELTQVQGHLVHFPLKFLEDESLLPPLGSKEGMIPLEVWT
Sequence (O14939 whole entry, looked up): as above

Row | SMILES | remaining activity
1 | O=C(NCCN1CCC2(CC1)C(=O)N(Cc1ccccc1)c1ccccc12)c1ccc2ccccc2c1 | 70.6% (inactive)
2 | O=C(NCCN1CCC2(CC1)C(=O)NCN2c1ccccc1)c1ccncn1 | 93.7% (inactive)
3 | C[C@@H](CN1CCC2(CC1)C(=O)NCN2c1ccc(F)c(F)c1)NC(=O)c1ccc(F)cc1 | 23.6% (active)
4 | O=C(C1CC1c1ccccc1)N1CC(N2CCC3(CC2)C(=O)NCN3c2ccccc2)C1 (configuration not stated) | 82.9% (inactive)
5 | O=C(NCCN1CCC2(CC1)C(=O)NCN2c1ccc(Cl)cc1)c1cc2ccccc2[nH]1 | 48.1% (active)
6 | O=C(CCN1CCC2(CC1)C(=O)NCN2c1ccccc1)Nc1ccc(Cl)cc1 | 183% (inactive)
7 | COc1cccc(C(=O)NCCN2CCC3(CC2)C(=O)NCN3c2ccccc2)n1 | 60.7% (inactive)
8 | O=C(NCCN1CCC2(CC1)C(=O)NCN2c1cccc(F)c1)c1cc(C(F)(F)F)ccc1C(F)(F)F | 87.9% (inactive)
9 | O=C(NCCN1CCC2(CC1)C(=O)NCN2c1ccc(F)c(F)c1)c1ccc(Cl)cc1 | 55.3% (inactive)
10 | C[C@@H](CN1CCC2(CC1)C(=O)NCN2c1ccccc1)NC(=O)c1ccc(F)c(F)c1 | 54.7% (inactive)
11 | O=C(NCCN1CCC2(CC1)C(=O)NCN2c1ccccc1)c1cnc2ccccc2n1 | 101% (inactive)
12 | O=C(NCCN1CCC2(CC1)C(=O)NCN2c1ccccc1)C1CCc2ccccc2C1 (configuration not stated) | 50.3% (inactive) and 75.3% (inactive)
13 | C[C@H](N)CN1CCC2(CC1)C(=O)NCN2c1ccccc1 (tested in a mixture with another compound) | 74.1% (inactive)
14 | O=C(NCCN1CCC2(CC1)C(=O)NCN2c1ccccc1)c1ccc(F)cc1O | 82.6% (inactive)
15 | O=C(c1cccc(F)c1)N(CCN1CCC2(CC1)C(=O)NCN2c1cccc(F)c1)C(=O)c1cccc(F)c1 | 71.6% (inactive)
16 | O=C(NCCN1CCC2(CC1)C(=O)NCN2c1cccc(Cl)c1)c1cc2cc(F)ccc2[nH]1 | 40.2% (active)
17 | O=C(NCCN1CCC2(CC1)C(=O)NCN2c1cccc(Cl)c1)c1cnc2ccccc2c1 | 45.2% (active)
18 | NC1(CN2CCC3(CC2)C(=O)NCN3c2ccccc2)CCCC1 (tested in a mixture with another compound) | 74.2% (inactive)
19 | O=C(C1C[C@H]1c1ccccc1)N1CC(N2CCC(n3c(=O)[nH]c4ccccc43)CC2)C1 (some centres not stated) | 87.7% (inactive)
20 | C[C@@H](CN1CCC2(CC1)C(=O)NCN2c1ccc(F)c(F)c1)NC(=O)c1ccc2ccccc2c1 | 51.2% (inactive)
21 | O=C(c1cnc2ccccc2c1)N1CCCC1CN1CCC(n2c(=O)[nH]c3ccccc32)CC1 (configuration not stated) | 54.2% (inactive)
22 | CN1CN(c2ccccc2)C2(CCN(CCNC(=O)c3ccc4ccccc4c3)CC2)C1=O | 57.9% (inactive)
